# Only some compounds are listed: those with a hit (about 7.3% of all), similar ones and a draw of the others.
# SMN2 splice enh: increases expression of the SMN2 splice variant; HEK293 SMN2-luciferase splicing reporter, luminescence, 30-36 h; Potency, µM (top dose mostly 46.1 µM), hits mostly activators; 2.8% of 210,000 active; AID 1458; note: nearly all actives have a fitted effect of over 55% in size
#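 HEK293 cells carry an SMN2 […]–luciferase reporter in which exon 7 inclusion puts luciferase in frame. Cells were plated 10-12 h before compound addition, then incubated 30-36 h at 37C. ONE-Glo luminescence was read; sodium butyrate at 4.5 mM final served as control.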
# KinaseGlo FLuc: Kinase-Glo luciferase inhibition (counter-screen). Q27757. Kinase-Glo luciferase, ATP luminescence, 8 min. Potency, µM (doses to about 38.3 µM), actives largely listed as inhibitors. 0.28% of 200,000 active. AID 1379; note: nearly all actives have a fitted effect of over 60% in size
#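 Compounds were added to a substrate mix at pH 7.2 (50 mM imidazole, 10 uM ATP, within the enzyme's linear range), followed by Kinase-Glo detection reagent; luminescence was measured after 8 minutes at ambient temperature.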
# FLuc modulator: firefly luciferase modulation, counter-screen for miR-21 project; P08659; purified FLuc, Km substrates, luminescence inhibition; Potency, µM (doses to about 57.5 µM), hits mostly inhibitors; 6.9% of 360,000 active; AID 588342; note: nearly all actives have a fitted effect of over 55% in size
# Target sequence (P08659 whole entry, looked up): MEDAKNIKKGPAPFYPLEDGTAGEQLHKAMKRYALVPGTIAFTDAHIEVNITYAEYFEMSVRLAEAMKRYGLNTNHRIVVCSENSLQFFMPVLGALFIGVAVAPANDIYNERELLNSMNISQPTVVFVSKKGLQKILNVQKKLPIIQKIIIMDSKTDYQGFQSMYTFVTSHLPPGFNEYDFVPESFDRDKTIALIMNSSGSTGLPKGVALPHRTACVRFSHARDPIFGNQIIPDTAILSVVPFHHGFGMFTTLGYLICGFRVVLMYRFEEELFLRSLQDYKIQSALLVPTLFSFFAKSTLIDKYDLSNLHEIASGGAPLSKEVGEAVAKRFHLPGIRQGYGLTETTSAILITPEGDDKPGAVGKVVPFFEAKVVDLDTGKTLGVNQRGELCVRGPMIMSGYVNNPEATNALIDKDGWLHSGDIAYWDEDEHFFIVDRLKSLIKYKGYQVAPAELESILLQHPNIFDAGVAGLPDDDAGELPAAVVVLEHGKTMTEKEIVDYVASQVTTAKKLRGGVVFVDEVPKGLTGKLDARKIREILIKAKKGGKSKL
#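 Biochemical qHTS of compounds, final roughly 60 µM downward over six points, against 10 nM purified firefly luciferase using Km concentrations of substrates (10 uM D-luciferin, 10 uM ATP) in Tris acetate pH 7.5 buffer; luminescence output.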
# NPC1 prom act: NPC1 promoter activation | Huh7 NPC1 promoter luciferase reporter, 24 h | Potency, µM (titrated, usually from 9.22 µM), hits mostly activators | 2.4% of 320,000 active | AID 485313; note: nearly all actives have a fitted effect of over 60% in size
#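 Stable NPC1-promoter luciferase Huh7 line; cpd (DMSO) 24 h, 37 °C, 5% CO2; Amplite luciferase reagent 10 min RT; luminescence readout. qHTS format.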
# Rab9 prom act: Rab9 promoter activation; Potency, µM (top dose mostly 9.22 µM), hits mostly activators; AID 485297; 2.8% of 320,000 active; Huh7 Rab9 promoter-luciferase reporter, luminescence, 24 h; note: nearly all actives have a fitted effect of over 60% in size
#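 Using Huh7 cells stably transfected with Rab9 promoter–luciferase, compounds were incubated 24 h at 37 °C, 5% CO2; luciferase luminescence was read 10 min after reagent addition.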
# Hits are given with their value; . = inactive; ? = inconclusive; / = no result given; [ ] = dose if it differs, or a comment. Calls come from the whole dose curve; as a rule, active = well fitted curve in the direction sought with a large enough effect; inconclusive = small, poorly fitted or top-dose-only effect, or another doubt; inactive = no such curve, though single readings can be large; an effect the other way counts as inactive or inconclusive.
SMILES,SMN2 splice enh,KinaseGlo FLuc,FLuc modulator,NPC1 prom act,Rab9 prom act
O=C(N/N=C/c1ccccn1)c1cc(-c2ccccc2)nc2ccccc12,/,/,13µM,.,.
C/C(=N\Nc1cccc([N+](=O)[O-])c1)c1ccccc1O,/,/,19µM,.,?
COc1ccc(C)cc1S(=O)(=O)N1CCN(c2cccc(Cl)c2)CC1,.,/,.,/,/
Cc1ccccc1CNC(=O)Nc1cccs1,.,.,21µM,.,.
COc1ccc(C2NC(=O)CS2)cc1OC (configuration not stated),.,.,.,.,.
COc1ccccc1CNc1ccnc(-c2ccc3c(c2)OCO3)n1,.,.,/,/,/
COc1ccccc1NC(=O)CSC1=Nc2ccccc2C2=NC(CC(=O)NCc3ccco3)C(=O)N12 (configuration not stated),/,/,.,/,/
O/C(=C\c1nc2ccccc2[nH]1)c1cccs1,/,/,13µM,3.5µM,4µM
COc1ccccc1/C=C1/C(=O)N(c2ccccc2)N=C1C,/,/,26.9µM,.,.
Cc1cccc(C(=O)Nc2ccc3c(c2)nc(C)n3C)c1,/,/,3.01µM,0.398µM,0.316µM
N#C/C(=C\c1ccc(N2CCOCC2)o1)c1ccccc1,13µM,.,2.1µM,?,?
O=C(Nc1ccc2c(c1)OCO2)c1nn(-c2ccccc2)c(=O)c2ccccc12,.,.,.,.,.
O=C(Nc1ccc(OCC(=O)N2CCOCC2)cc1)c1ccccc1F,/,/,4.8µM,.,.
CCC1(CC)Nc2ccccc2C(=O)N1c1ccc(OC)cc1,/,/,11µM,2µM,2.5µM
CCC(=O)Nc1nc2ccc3sc(C)nc3c2s1,.,.,6.7µM,?,?
O=c1c2sccc2nc(SCc2cc(=O)n3cc(Br)ccc3n2)n1Cc1ccccn1,?,.,.,?,4.5µM
COc1ccc2nc(NC(=O)c3ccc4ncsc4c3)sc2c1,?,.,1.1µM,2.8µM,1.8µM
C=CCc1c(C)nc2ccc(C(=O)OCC)cc2c1Cl,/,.,21µM,.,.
ClC(Cl)(Cl)c1nc(N/N=C/c2ccncc2)c2ccccc2n1,.,.,.,.,.
O=C(/C=C/c1cc(Br)ccc1F)Nc1cccnc1,/,/,?,.,.
CCOC(=O)c1[nH]c2ccc(C)cc2c1N,11µM,.,5.4µM,2.2µM,2.5µM
COc1ccc2c(c1)c1c(c(=O)n(-c3cccc(C)c3)c(=O)n1CC(=O)N1CCCC1)n2C,/,/,.,/,/
Cc1ccc(C(=O)CCC(=O)NCc2ccc(Cl)cc2)cc1,/,/,.,.,.
CC(C)[C@@H](CO)NC(=O)c1ccc2c3n(nc2c1)-c1ccc(Cl)cc1CO3,/,/,8.49µM,1.41µM,1.12µM
CCc1ccc(NC(=O)CSc2nc3nccnc3c(=O)n2CCc2c[nH]c3ccccc23)cc1,/,/,.,/,/
SMILES,SMN2 splice enh,KinaseGlo FLuc,FLuc modulator,NPC1 prom act,Rab9 prom act
O=C(COC(=O)CCCNC(=O)c1ccc(Cl)cc1)Nc1cc(Cl)c(Cl)cc1Cl,.,.,?,.,.
O=C(NCc1ccccc1)Nc1cccn(Cc2ccccc2Cl)c1=O,.,.,8.49µM,.,.
O=C(Nc1cccc(NC(=O)c2ccc(Cl)cc2)n1)c1ccc(Cl)cc1,/,/,.,.,.
CCc1ccc(-n2nc3cc(C)c(NC(=O)c4cc(OC)cc(OC)c4)cc3n2)cc1,.,/,1.35µM,/,/
O=C(COC(=O)c1cccnc1)c1ccc(Cl)c(Cl)c1,.,.,17µM,.,.
O=C(CSc1nnc(-c2ccccc2)o1)Nc1ccccc1F,0.794µM,.,.,.,0.0032µM
Cc1cccc(-c2noc(-c3ccc4c(c3)OCO4)n2)c1,/,.,.,.,.
CCCc1ccc(C(=O)NNc2cccc(C)c2)cc1,/,/,21µM,.,.
CS(=O)(=O)c1ccc2nc(NC(=O)c3ccccc3)sc2c1,/,/,2.1µM,0.63µM,0.5µM
Cc1cccc(C)c1OCC(=O)N(Cc1ccccc1F)C1CCS(=O)(=O)C1 (configuration not stated),.,/,.,/,/
CCCCCNc1nc2c(-c3ccccc3)nnn2c2ccccc12,.,/,.,/,/
COc1ccc2nc(Nc3ccc4c(c3)OCO4)sc2c1,?,.,?,?,4.5µM
CCC(=O)Nc1ccc(C(=O)Nc2ccc(OC)cc2[N+](=O)[O-])cc1,/,/,.,.,.
CC(=O)Oc1ccc(C(=O)NCCc2ccccc2)cc1,8.9µM,.,9.5µM,0.4µM,0.5µM
NC1=NC(=Nc2cccc(Cl)c2)c2ccccc21,/,.,?,.,.
CCCCCCCC1=Cc2ccccc2C(CC(=O)c2ccccc2)N1C(=O)OC (configuration not stated),.[9.22 µM],.[7.66 µM],/,/,/
CCOC(=O)C1=C(CN2CCN(c3cc(C)ccc3C)CC2)NC(=O)NC1c1ccccc1 (configuration not stated),.,/,.,/,/
CCCCc1ccc(-n2nc3ccc(NC(=O)c4cc5ccccc5o4)cc3n2)cc1,.,/,.,/,/
CS(=O)(=O)c1ccc2nc(NC(=O)Nc3ccccc3F)sc2c1,/,/,0.54µM,0.32µM,1.1µM
CC(=O)c1ccc(N2CCN(C(=O)c3cc4c(s3)CCCC4)CC2)cc1,.,.,24µM,.,.
Cc1ccc(C(=O)Oc2ccc3c(c2)ncn3C)cc1,/,.,3µM,.,.
OCCNc1c2ccccc2nc2c(F)c(F)c(F)c(F)c12,.,.,.,.,.
CC(=O)c1ccc(NC(=O)c2cc3c([nH]c2=O)CC(c2ccccc2)CC3=O)cc1 (configuration not stated),.,/,.,/,/
COc1ccccc1-c1nn2c(=O)cc(CN3CCN(C(=O)/C=C/c4ccccc4)CC3)nc2s1,/,/,.,/,/
Cc1ccc(N2CC(NC(=O)C3CCCC3)CC2=O)cc1 (configuration not stated),/,/,.,/,/
SMILES,SMN2 splice enh,KinaseGlo FLuc,FLuc modulator,NPC1 prom act,Rab9 prom act
Cn1cccc1/C=N/NC(=O)c1sc2cc(Cl)ccc2c1Cl,/,/,.,.,.
O=C(OCC1OC(OC(=O)c2cc(O)c(O)c(OC(=O)c3cc(O)c(O)c(O)c3)c2)[C@@H](OC(=O)c2cc(O)c(O)c(OC(=O)c3cc(O)c(O)c(O)c3)c2)C(OC(=O)c2cc(O)c(O)c(OC(=O)c3cc(O)c(O)c(O)c3)c2)C1OC(=O)c1cc(O)c(O)c(OC(=O)c2cc(O)c(O)c(O)c2)c1)c1cc(O)c(O)c(OC(=O)c2cc(O)c(O)c(O)c2)c1 (some centres not stated),.,.,/,/,/
COC(=O)Nc1ccc(OCc2ccccc2)cc1,13µM,.,.[2.3 µM],?,2.8µM
CCCNC(=O)c1ccc2c(c1)N=C(C)c1c(C)ccc(C)c1S2,4µM,/,?,/,/
COc1ccc(C(=O)Nc2ccc3nc(C)c(C)nc3c2)cc1,/,/,?,.,.
CC(/C=N/NC(=O)c1nn(C)c(C)c1Br)=C\c1ccccc1,/,.,1.9µM,?,3.5µM
O=C(CSc1ccc(-c2ccccc2)nn1)c1cccs1,18µM,.,?,?,?
CCOc1ccc(C(c2c(O)cc(C)n(CCOC)c2=O)N2CCC(C)CC2)cc1 (configuration not stated),/,/,.,/,/
Cc1ccc(NC(=O)Cn2nnnc2-c2ccccc2N)cc1,.,/,.,/,/
Cc1cc(Br)ccc1NC(=O)COc1cc(=O)n(C)c2ccccc12,.,/,.,/,/
O=c1c(-c2ccc(Cl)cc2)c[nH]n1-c1ccccc1,/,/,9.53µM,?,.[1.84 µM]
